Screening results deposited in PubChem BioAssay by several laboratories.
Only some compounds are listed: those with a hit (about 4.7% of all), similar ones and a draw of the others.
FBA Mtb inh – Mtb FBA enzyme inhibitors, primary screen, biochemical, fluorescence, strain H37Rv; Fructose-bisphosphate aldolase (Mycobacterium tuberculosis (strain ATCC 25618 / H37Rv)), …; purified M. tuberculosis FBA, fluorescence read-out; inhibition, % at 1 µM; 360,000 tested, 2.3% active; in the data active means inhibition above about 27%;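 further: 0% = vehicle and 100% = reference inhibitor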
CCHFV vOTU inh – CCHFV vOTU protease inhibitors, primary screen, biochemical, Pep-AMC substrate, fluorescence; Crimean-Congo hemorrhagic fever virus L polyprotein viral ovarian tumor (vOTU) protease …; inhibition, % at 11.5 µM; 370,000 tested, 0.55% active; further: 0% = vehicle wells with enzyme and 100% = no enzyme wells
SARS 3CLpro inh – SARS-CoV 3CLpro protease inhibitors, primary screen, biochemical, quenched FRET | recombinant SARS-CoV 3CLpro, quenched FRET peptide cleavage | inhibition, % at 6 µM | AID 1706, 2009 | 290,000 tested, 0.14% active | Replicase polyprotein 1ab (Severe acute respiratory syndrome coronavirus), P0C6X7; in the data active means inhibition above about 12%
RecA splice inh – Mtb RecA intein splicing inhibitors, primary screen, biochemical, fluorescence, HTS; cell-free RecA intein splicing; inhibition, % (no concentration beside the values); 290,000 tested, 0.75% active; AID 2221, 2009; in the data active means inhibition above about 30%;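 further: 0% = vehicle wells and 100% = reference inhibitor control wells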
Target sequence (P9WHJ3 whole entry, looked up, canonical isoform): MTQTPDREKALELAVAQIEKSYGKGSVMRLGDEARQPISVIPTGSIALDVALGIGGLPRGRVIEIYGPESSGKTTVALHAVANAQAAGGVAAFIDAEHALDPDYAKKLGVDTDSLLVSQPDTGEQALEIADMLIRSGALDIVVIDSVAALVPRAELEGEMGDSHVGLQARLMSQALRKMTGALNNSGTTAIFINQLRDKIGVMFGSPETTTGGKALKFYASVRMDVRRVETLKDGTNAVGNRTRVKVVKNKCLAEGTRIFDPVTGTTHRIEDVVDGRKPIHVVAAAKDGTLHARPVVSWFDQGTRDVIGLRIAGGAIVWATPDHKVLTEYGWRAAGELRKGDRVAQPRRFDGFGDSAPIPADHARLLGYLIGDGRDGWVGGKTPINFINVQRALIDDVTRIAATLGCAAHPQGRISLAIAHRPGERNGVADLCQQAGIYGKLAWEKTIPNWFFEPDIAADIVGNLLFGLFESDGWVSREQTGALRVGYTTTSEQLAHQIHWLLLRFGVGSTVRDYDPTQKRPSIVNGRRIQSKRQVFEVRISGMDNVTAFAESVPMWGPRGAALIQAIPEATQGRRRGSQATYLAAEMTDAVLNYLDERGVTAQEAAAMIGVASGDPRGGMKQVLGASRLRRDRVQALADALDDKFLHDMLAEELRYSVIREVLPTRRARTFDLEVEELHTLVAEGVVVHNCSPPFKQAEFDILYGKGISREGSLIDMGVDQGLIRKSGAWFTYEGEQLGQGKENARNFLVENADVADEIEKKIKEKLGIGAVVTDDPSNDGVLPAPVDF
VHR inh abs – VHR1 phosphatase inhibitors, primary screen, biochemical, absorbance, uHTS. Dual specificity protein phosphatase 3 (Homo sapiens), P51452. recombinant VHR phosphatase, pNPP absorbance. inhibition, % at 13.3 µM. 290,000 tested, 0.52% active. AID 1654, 2009; in the data active means inhibition above about 50%
GDH-TPI inh – GDH-TPI coupling enzyme inhibitors, primary screen, artefact control for M. tuberculosis FBA inhibitor project, biochemical, absorbance, full deck | GDH-TPI coupled enzyme counterscreen, NADH absorbance | inhibition, % at 4.8 µM | 360,000 tested, 1.2% active | AID 588335, 2011;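 further: 0% = DMSO wells and 100% = wells lacking the enzyme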
Active calls of the source: *; i = inactive; x = no result given; + = active, no number. Unless noted, no stated cut-off is given here; in the data, active means inhibition above about 30%; inactive means the rest.

SMILES	FBA Mtb inh	CCHFV vOTU inh	SARS 3CLpro inh	RecA splice inh	VHR inh abs	GDH-TPI inh
O=[N+]([O-])c1cccc(/C=C/c2nc[nH]c2[N+](=O)[O-])c1	-11	12	-2	-2	6	42*
COc1ccc(-c2ccnc3c(Br)c(C)nn23)cc1	-2	2	x	x	x	6
S=C(SCc1nc(-c2ccc(Cl)cc2)no1)N1CCSCC1	x	0	x	x	x	x
O=C(NCc1ccccc1F)Nc1ccc([N+](=O)[O-])cc1	0	7	6	2	56*	11
O=c1c2ccccc2oc2ccccc12	2	2	x	x	x	12
O=C(Nc1ncc([N+](=O)[O-])s1)c1ccc2c(c1)OCO2	-22	7	1	31*	-2	9
N=c1c(C(=O)NCC2CCCO2)cc2c(=O)n3ccccc3nc2n1Cc1ccccc1 (stereo unspecified)	+	-375	1	i	6	18
O=C(c1ccc2c(c1)N(Cc1ccc(F)cc1)CCS2)N1CCOCC1	18	-22	-6	0	11	2
Cc1cc(=O)oc2cc(OCC(=O)OCC(=O)Nc3c(C)n(C)n(-c4ccccc4)c3=O)ccc12	3	3	1	3	22	-1
Fc1ccc(-c2ccc(/C=N\n3cnnc3)o2)cc1Cl	4	5	1	3	-5	42*
CCCS(=O)(=O)c1c(S(=O)(=O)CCC)c2cc(-c3ccncc3)ccn2c1C(=O)OC	+	-205	1	-29	8	16
C=CCn1c(SCC(=O)c2[nH]c(C)c(C(=O)OCC)c2C)nc2scc(-c3ccc(OC)cc3)c2c1=O	0	-5	-1	-2	-2	5
O=C(NC(CO)(CO)CO)c1coc(=O)c(Br)c1	5	1	4	1	14	44*
COc1ccc(S(=O)(=O)Nc2ccc(S(=O)(=O)Nc3cc(C)nc(C)n3)cc2)cc1OC	18	4	-2	x	16	-5
O=C(NCCCN1CCOCC1)c1cc2ccccc2cc1O	2	2	x	-20	x	-4
CC1CN(CC(O)COc2ccc(C#N)cc2)CCN1CC(O)COc1ccc(C#N)cc1 (stereo unspecified)	-2	1	-5	-1	22	5
COc1ccc(/C=N/NC(=O)c2cc[n+]([O-])cc2)cc1OC	-1	x	4	-1	26	21
CNc1cncc(-c2ccc(CN3CCOCC3)cc2)n1	+	-225	x	x	x	12
Cn1c(=O)c2cc(NC(=O)NCc3ccc(F)cc3)ccc2n1C	162*	-196	x	x	x	12
COC(=O)C1=CN(C(C)C)C=C(C(=O)OC)C1c1cc(Br)c(OC)c(OC)c1	154*	-236	3	i	-16	6
COc1cc(/C=N\N=C2/SC(CC(=O)O)C(=O)N2c2ccc(O)cc2)ccc1O (stereo unspecified)	1	4	0	x	26	32*
O=C(N/N=C/c1ccc2c(c1)OCO2)c1ccc(NC(=O)c2ccccc2Cl)cc1	2	4	0	-2	21	35*
COc1cc(F)cc(-c2ccc3c(c2)c(-c2cccs2)c(-c2cc(OC)cc(OC)c2)n3C)c1	2	4	x	x	x	22
CCOC(=O)c1c(C(C)(C)C)oc2ccc(OCC#N)cc12	-1	21	0	-1	-11	-1
CC1=NN(c2ccccc2)C(=O)/C1=C\c1cc(C)n(-c2ccccc2)c1C	0	-5	-7	0	15	5
SMILES	FBA Mtb inh	CCHFV vOTU inh	SARS 3CLpro inh	RecA splice inh	VHR inh abs	GDH-TPI inh
CC1=C(C(=O)Nc2cc(C(=O)N(C)Cc3ccccc3)ccc2C)SCCO1	-5	3	3	2	52*	-1
NS(=O)(=O)c1ccc(N2N=C(c3ccccc3)CC2c2ccccc2)cc1 (stereo unspecified)	+	-284	-1	-43	-3	12
Cc1cccc(-c2cccc3nccn23)c1	+	-106	x	x	x	8
N#CC(CC(=O)OCc1ccccc1)NC(=O)OCc1ccccc1 (stereo unspecified)	-1	1	x	x	x	4
COC(=O)COc1ccc(/C=C2/SC(=O)N(CC(=O)N3CCCC3)C2=O)cc1Br	-3	9	2	5	25	36*
O=C(Nc1nnc(S(=O)(=O)N2CCCC2)s1)c1cccc([N+](=O)[O-])c1	3	x	-1	-2	18	39*
O=C(NCCCN1CCCCC1)c1ccc(CS(=O)c2ccc(F)cc2)o1 (stereo unspecified)	-3	3	-5	1	52*	7
COc1ccc2nc(N3C(=O)CNC3=S)sc2c1	1	4	2	0	-12	64*
Cc1cc(=O)oc2c(C)c(OC(C)C(=O)NCC3CCC(C(=O)O)CC3)ccc12 (stereo unspecified)	4	-5	-4	0	33	13
COc1ccccc1N1CCN(/N=C/C=C/c2ccccc2[N+](=O)[O-])CC1	-4	-11	0	4	50*	10
O=C(N/N=C/C=C/c1ccc([N+](=O)[O-])cc1)C1COc2ccccc2O1 (stereo unspecified)	0	20	1	1	28	35*
O=C1c2ccccc2NC2(CCCC2)N1NS(=O)(=O)c1ccccc1	22	-47	0	-5	7	8
COc1ccc(-c2cc3nc(C)n(N)c(=O)c3s2)cc1	+	-99	-1	-5	6	32*
Cc1oc2c(CN3CCC(C)CC3)c(O)ccc2c(=O)c1-c1ccccc1	181*	-127	-1	-2	7	15
COc1ccc(C(=O)Nc2nnc(-c3ccco3)s2)cc1	12	-11	0	6	20	46*
CN1C(=O)c2cc(NC(=O)C3CCOCC3)ccc2OC[C@@H]2O[C@@H](CC(=O)NCc3ccccc3F)CC[C@@H]21	x	-7	x	x	x	x
COC(=O)c1cccc(Cn2ccc3ccc(-c4ccc5ccn(Cc6cccc(C(=O)OC)c6)c5c4)cc32)c1	x	18	x	x	x	x
O=C(c1ccc(F)c(F)c1)N1CCC2(CC1)NCCc1[nH]cnc12	2	-4	-1	0	29	6
O=c1[nH][nH]c2c1[C@H](c1ccc(Cl)cc1)O[C@H](C1CC1)C2	x	16	x	x	x	x
CCn1c(C(=O)O)c(CC(=O)Nc2ccc(Br)cc2C)c2ccccc21	2	-4	5	-5	57*	-2
C=CCCC(=O)N1C[C@H]2CON(C)[C@H]2C[C@H]1c1ccccc1Br	-1	-6	x	x	x	-14
